Measured values taken from PubChem BioAssay (NCATS).
Inconclusive results are not listed. Where a call stands in place of a potency, no number is given. Active and inactive are the calls of the source. The call rests on the fitted dose curve; in most records, active means well fitted cell-killing curve with a large enough effect; inconclusive means small, poorly fitted or top-dose-only effect, or effect the other way; inactive means no such curve, though single readings can be large or run the other way.

Experiments:
[1] = Viability qHTS for spleen associated tyrosine kinase inhibitor (SYKi) naive MV4-11 cells (AID 1963823); further: nearly all actives have a fitted effect of over 40% in size
In short: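 Compounds were dispensed acoustically onto plates, MV4-11 cells (SYKi-naive) added at 500 per well, and plates incubated 72 hr at 37 C. CellTiter-Glo was added and luminescence measured after 10 min.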

[2] = Viability qHTS for spleen associated tyrosine kinase inhibitor (SYKi) drug resistant MV4-11 cells (AID 1963824); further: nearly all actives have a fitted effect of over 35% in size
In short: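 SYK inhibitor-resistant MV4-11 AML cells, 500 per well, added to predispensed compounds and incubated 72 hr at 37 C, 5% CO2. Viability measured by CellTiter-Glo luminescence after 10 min at room temperature.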
Potency means the concentration at half of the fitted maximal effect.

| SMILES | Potency [1] | Potency [2] |
| --- | --- | --- |
| CC(C)(OC1OC(CO)C(O)C(O)C1O)C1CCC(O)(CO)C2CC(O)C(C)(O)C2C1 (centres undefined) | inactive | inactive |
| C=C1CC[C@@H]2[C@](C)(CO)[C@H](O)CC[C@@]2(C)[C@@H]1C/C=C1/C(=O)OC[C@@H]1O | 4.53 µM (active) | 3.21 µM (active) |
| CCCCCCCCCCCCCCCCO | inactive | inactive |
| CSc1cc2c(s1)c1cnn(Cc3ccccc3F)c(=O)c1n2C | inactive | inactive |
| COc1ccc2c3c1O[C@H]1C[C@@H](O)C=C[C@@]31CCN(C)C2 | inactive | inactive |
| COc1ccc(/C=C\C(=O)O)c(O[C@@H]2O[C@H](CO)[C@@H](O)[C@H](O)[C@H]2O)c1 | inactive | inactive |
| CC(=O)c1ccc2c(c1)[C@H](NC(=O)c1ccc(F)c(Cl)c1)[C@H](O)C(C)(C)O2 | inactive | inactive |
| Nc1ncnc2c1c(-c1ccc(Oc3ccccc3)cc1)nn2[C@@H]1CCCNC1 | 0.206 µM (active) | 0.259 µM (active) |
| C[C@]12CCC(=O)C=C1[C@@H](O)C[C@@H]1[C@@H]2[C@@H](O)C[C@@]2(C)[C@H]1CC[C@]2(O)C(=O)CO | inactive | inactive |
| CC(C)C1CCC(CO)=CC1/C=C(\CO)C(=O)OCC1(O)CCC(C(C)C)C2C=C(C(=O)O)COC(=O)C21 (centres undefined) | inactive | inactive |
| O=C(O)COCCN1CCN([C@H](c2ccccc2)c2ccc(Cl)cc2)CC1 | inactive | inactive |
| CCCCNc1ncc2c(-c3ccc(S(=O)(=O)N4CCOCC4)cc3)nn(C3CCC(O)CC3)c2n1 (centres undefined) | 0.0184 µM (active) | 0.0291 µM (active) |
